ssDAF12 agonist – activators of S. stercoralis DAF-12 nuclear receptor | HEK293 ssDAF-12/GRIP1 lit1-tk-luc reporter, luminescence; % of 3 µM dafachronic acid response | activation, % at 6.8 µM | 370,000 compounds, 1% hits;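 active = activation above the mean over all tested compounds plus 3 SD, cut at about 0.9% in these data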;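 note: 0% = DMSO-only wells and 100% = 3 µM delta7-dafachronic acid wells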
hcDAF-12 act – H. contortus DAF-12 activation, primary screen | 370,000 compounds, 1.4% hits | AID 652067 | activation, % at 6.8 µM | HEK293 hcDAF-12 lit1-tk-luc reporter, luminescence; 0% DMSO, 100% Δ7-dafachronic acid;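 active = activation above the mean of all tested compounds plus 3 SD, cut at about 5.5% in these data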;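 note: 100% = response to 3 µM Δ7-dafachronic acid high control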
DAX1 inh-1 – inhibits human nuclear receptor DAX1 | AID 504766 | P51843 | 340,000 compounds, 0.99% hits | HEK293 Gal4-DAX1 luciferase reporter, luminescence | inhibition, % at 6.75 µM;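 active = inhibition above the mean over all tested compounds plus 3 SD, cut at about 4.2% in these data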;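 note: 0% = DAX1-transfected cells with DMSO and 100% = empty-vector control cells with DMSO; inhibition shows as a rise in luminescence from relieved DAX1 repression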
DAX1 inh-2 – blocks DAX1 repression of SF-1 activated StAR promoter; HEK293T StAR-luciferase reporter, SF-1/DAX-1 repression relief; inhibition, % at 6.8 µM; 370,000 compounds, 1.1% hits; AID 652010;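 active = inhibition above the mean over all tested compounds plus 3 SD, cut at about 3.6% in these data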;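 note: 0% = DAX-1 cells with DMSO and 100% = cells lacking DAX-1 with DMSO; higher inhibition means more luminescence from relief of DAX-1 repression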
hgDAF12 agonist – hgDAF-12 agonism, primary luciferase screen. HEK293 GAL4-hgDAF12 UAS-luciferase reporter, agonist luminescence; normalized to butyrate control. activation, % at 6.8 µM. 370,000 compounds, 1.8% hits;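 active = activation above a cutoff set at the mean of all screened compounds plus 3 SD, cut at about 10% in these data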;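 note: 0% = DMSO wells and 100% = sodium butyrate wells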
LXRb hcDAF ctr – counter-screen for hcDAF-12 agonists: agonists of human LXR-beta; shares compounds with hcDAF-12 act; HEK293 Gal4-LXR tk-luc reporter, luminescence, 24 h; normalized: DMSO 0%, positive control 100%; activation, % at 6.8 µM; 3,400 tested, under 10 active; AID 743027;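 active = mean percent activation of the reporter above a cutoff set as the average over tested compounds plus their standard deviation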
Target sequence (P55055 whole entry, looked up, the tested form may be a part): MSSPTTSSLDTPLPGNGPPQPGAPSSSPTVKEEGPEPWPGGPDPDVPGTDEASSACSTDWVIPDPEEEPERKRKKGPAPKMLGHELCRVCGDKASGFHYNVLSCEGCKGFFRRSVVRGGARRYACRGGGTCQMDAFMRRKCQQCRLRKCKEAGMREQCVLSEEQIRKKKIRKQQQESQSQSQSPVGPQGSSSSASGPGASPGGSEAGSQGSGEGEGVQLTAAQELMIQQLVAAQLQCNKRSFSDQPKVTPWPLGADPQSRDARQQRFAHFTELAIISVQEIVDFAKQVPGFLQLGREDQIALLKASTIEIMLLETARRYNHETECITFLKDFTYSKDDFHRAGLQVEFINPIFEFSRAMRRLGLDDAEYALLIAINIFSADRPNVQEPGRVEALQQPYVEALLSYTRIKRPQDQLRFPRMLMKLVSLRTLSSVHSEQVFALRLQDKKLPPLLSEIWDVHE
hcDAF12 conf – hcDAF-12 agonism, confirmation assay. shares compounds with hcDAF-12 act. HEK293 hcDAF-12 lit1-tk-luc reporter, luminescence; % of Δ7-dafachronic acid response. activation, % at 6.8 µM. 3,400 compounds, 61% hits. AID 743032;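 active = mean activation across triplicate tests above the threshold derived from the earlier primary screen, cut at about 5.5% in these data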;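 note: 0% = DMSO only wells and 100% = 3 µM Δ7-dafachronic acid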
hgDAF12 ag – hgDAF-12 agonism, confirmation assay; AID 743050; activation, % at 6.8 µM; HEK293 GAL4-hgDAF12 luciferase reporter, agonist mode; percent of butyrate response; shares compounds with hgDAF12 agonist; 3,300 compounds, 80% hits;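 active = mean activation over triplicate wells above the hit cutoff derived from the earlier primary screen, cut at about 11% in these data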;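 note: 0% = DMSO low control and 100% = 2 mM sodium butyrate high control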
LXRb DAF12 ctr – LXR-beta agonism as DAF-12 counter-screen; shares compounds with hgDAF12 agonist; HEK293 Gal4-LXR luciferase reporter, 24 h; activation, % at 6.8 µM; 3,300 tested, under 10 active;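 active = mean activation of the triplicate above a set limit carried over from the primary screen, none filed active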
* = called active by the depositor; . = not tested or not shown. Rows were chosen to be rich in hits. Some 4.1% of all compounds tested hit in one or more screens of this group.

SMILES	ssDAF12 agonist	hcDAF-12 act	DAX1 inh-1	DAX1 inh-2	hgDAF12 agonist	LXRb hcDAF ctr	hcDAF12 conf	hgDAF12 ag	LXRb DAF12 ctr
CCOC(=O)[C@]12CCCC=C1N(CCCOC)C(=O)[C@@H]2CC(=O)NCCc1ccccc1OC	-1	-2	.	-1	-1	.	.	.	.
Oc1ccc(N=Nc2ccc3ccccc3c2)cc1	1	7.1*	3	3	16*	1	4	20*	1
CSc1nc2ccc(NC(=O)c3ccccn3)cc2s1	1.3*	10*	-1	3.9*	16*	2	7.8*	17*	1
Cc1cc(N/C=C/C(=O)c2ccccc2)ccc1Br	2.8*	9.8*	1	3	14*	2	18*	24*	1
CCOc1ccc(C(=O)Nc2ccccc2C(=O)O)cc1	1.1*	8.2*	0	3	18*	1	8.3*	15*	1
O=C(/C=C/c1ccco1)Nc1cccnc1	0	0	2	1	5	.	.	.	.
COc1ccc(C2=Nc3ccccc3N(C(=O)c3ccc4ncccc4c3)C2C(=O)NC2CCCC2)cc1 (stereo unspecified)	2.3*	9.7*	.	2	18*	1	10*	12*	0
Cc1cc2ncc(-c3ccccc3)nc2cc1C	1.7*	14*	5.0*	3	19*	2	11*	23*	1
Cc1nc2ccc(NC(=O)c3cc(Cl)ccn3)cc2s1	0	7.0*	4	4	16*	1	5.8*	15*	1
O=C(Nc1ccc2c(c1)OCO2)c1ccccc1	0	9.3*	1	2	16*	1	4	18*	1
O=C(/C=C/c1ccco1)Nc1nnc(-c2ccco2)s1	0	0	1	1	3	.	.	.	.
Cc1ccc(NC(=O)c2ccc3ccccc3n2)nc1	3.5*	16*	3	3.8*	16*	2	17*	20*	1
CNC(=O)c1ccsc1NC(=O)c1ccc2c(c1)CCCC2	0	6.9*	0	1	17*	0	7.0*	9	0
COCCN(Cc1nc(-c2ccc(-c3ccccc3)cc2)oc1C)C(C)C	1.1*	10*	-4	2	15*	1	7.5*	18*	1
COc1ccc(S(=O)(=O)Nc2ccccc2OC)cc1NC(=O)c1cc2ccccc2oc1=O	0.9*	7.7*	2	3	14*	1	4	10	0
CC[n+]1c(/C=C/c2ccc(OC)c(OC)c2)ccc2ccccc21	1.1*	9.3*	4.4*	3	17*	1	9.7*	18*	1
O=C(N/N=C/c1cccc2ccccc12)c1cccs1	1	8.2*	4.5*	3	17*	1	7.3*	16*	1
COCc1[nH]nc2c1C(c1cccc(C(F)(F)F)c1)NC2=O (stereo unspecified)	-1	1	.	-1	0	.	.	.	.
CCc1nnc(NC(=O)c2ccc3ccccc3n2)s1	2.6*	13*	1	3.9*	14*	1	15*	18*	1
CCOC(=O)c1c(C)oc2c1cc(O)c1ccccc12	3.1*	13*	4	3	17*	1	13*	20*	1
O=C(NC(=S)Nc1ccc2c(c1)OCO2)c1ccccc1	1	8.7*	3	2	15*	2	6.1*	20*	1
COC(=O)C1N[C@@H]([C@@H](NC(=O)COc2ccccc2)C(=O)Nc2ccc(OC)cc2)SC1(C)C (stereo partly specified)	-1	-1	-1	1	0	.	.	.	.
COC(=O)CN1C(=O)C(O)(CC(=O)c2ccc(Br)cc2)c2ccccc21 (stereo unspecified)	-1	0	3	0	2	.	.	.	.

Source: PubChem (The Scripps Research Institute Molecular Screening Center)
